Data on three molecules can be found in ChEMBL document CHEMBL1961873, “Compounds: GSK PKIS; Assays: Nanosyn kinase panel” (2012).

Assay [1] deals with T1, Mitogen-activated protein kinase 12 (Homo sapiens) (UniProt P53778).
T1 sequence (whole entry): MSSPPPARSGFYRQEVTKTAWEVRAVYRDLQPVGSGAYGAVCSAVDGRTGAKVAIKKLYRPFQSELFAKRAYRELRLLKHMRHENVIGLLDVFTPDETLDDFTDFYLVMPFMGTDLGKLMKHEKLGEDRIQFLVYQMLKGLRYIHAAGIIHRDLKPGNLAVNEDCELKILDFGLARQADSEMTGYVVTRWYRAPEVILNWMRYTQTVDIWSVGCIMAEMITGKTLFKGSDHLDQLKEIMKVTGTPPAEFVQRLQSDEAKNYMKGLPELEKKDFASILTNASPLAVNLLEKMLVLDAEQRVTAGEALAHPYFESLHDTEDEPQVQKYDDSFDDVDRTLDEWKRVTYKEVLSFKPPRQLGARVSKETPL
The following applies: at 1 µM.

Assay [2] has as its target SRSF protein kinase 1 (Homo sapiens) (UniProt Q96SB4). The following applies: at 0.1 µM.
The target is the same in assay [3]. The note with it: at 1 µM.
For assay [4], the target named is Phosphatidylinositol 4,5-bisphosphate 3-kinase catalytic subunit alpha isoform (Homo sapiens) (UniProt P42336). The note with it: at 0.1 µM.
Phosphatidylinositol 4,5-bisphosphate 3-kinase catalytic subunit alpha isoform (Homo sapiens), sequence (P42336 whole entry, canonical isoform): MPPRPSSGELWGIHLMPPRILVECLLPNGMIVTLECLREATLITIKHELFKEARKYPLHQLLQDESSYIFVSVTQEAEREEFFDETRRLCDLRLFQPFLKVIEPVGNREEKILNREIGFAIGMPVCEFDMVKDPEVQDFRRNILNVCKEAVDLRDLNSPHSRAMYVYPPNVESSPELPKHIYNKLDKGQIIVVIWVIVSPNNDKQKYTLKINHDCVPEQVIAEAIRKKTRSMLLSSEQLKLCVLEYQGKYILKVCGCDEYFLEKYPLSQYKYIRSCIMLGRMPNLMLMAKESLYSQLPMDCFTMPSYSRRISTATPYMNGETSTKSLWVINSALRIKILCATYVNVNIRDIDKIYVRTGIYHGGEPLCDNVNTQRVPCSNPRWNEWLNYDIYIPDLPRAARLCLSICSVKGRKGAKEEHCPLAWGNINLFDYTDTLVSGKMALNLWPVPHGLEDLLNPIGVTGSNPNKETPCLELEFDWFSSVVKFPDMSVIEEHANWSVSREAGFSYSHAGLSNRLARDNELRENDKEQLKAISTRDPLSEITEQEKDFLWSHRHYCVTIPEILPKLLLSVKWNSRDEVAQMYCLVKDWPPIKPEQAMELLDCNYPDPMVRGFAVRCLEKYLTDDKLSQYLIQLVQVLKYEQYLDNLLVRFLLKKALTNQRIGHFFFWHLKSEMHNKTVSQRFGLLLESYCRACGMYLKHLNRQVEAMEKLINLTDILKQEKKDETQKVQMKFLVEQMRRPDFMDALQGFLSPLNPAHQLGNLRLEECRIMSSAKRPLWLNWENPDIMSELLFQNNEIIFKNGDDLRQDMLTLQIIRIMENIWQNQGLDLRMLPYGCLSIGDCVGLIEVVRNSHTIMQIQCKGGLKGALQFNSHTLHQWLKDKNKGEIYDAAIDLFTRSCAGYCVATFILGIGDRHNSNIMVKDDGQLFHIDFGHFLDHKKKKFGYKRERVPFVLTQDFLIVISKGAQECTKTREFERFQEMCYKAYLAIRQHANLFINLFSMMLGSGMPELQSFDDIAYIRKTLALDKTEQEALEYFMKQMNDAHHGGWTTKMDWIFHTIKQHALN
Assay [5] has the same target. The following applies: at 1 µM.
In assay [6] the target is T2, Phosphatidylinositol 4,5-bisphosphate 3-kinase catalytic subunit delta isoform (Homo sapiens) (UniProt O00329).
T2 sequence (whole entry): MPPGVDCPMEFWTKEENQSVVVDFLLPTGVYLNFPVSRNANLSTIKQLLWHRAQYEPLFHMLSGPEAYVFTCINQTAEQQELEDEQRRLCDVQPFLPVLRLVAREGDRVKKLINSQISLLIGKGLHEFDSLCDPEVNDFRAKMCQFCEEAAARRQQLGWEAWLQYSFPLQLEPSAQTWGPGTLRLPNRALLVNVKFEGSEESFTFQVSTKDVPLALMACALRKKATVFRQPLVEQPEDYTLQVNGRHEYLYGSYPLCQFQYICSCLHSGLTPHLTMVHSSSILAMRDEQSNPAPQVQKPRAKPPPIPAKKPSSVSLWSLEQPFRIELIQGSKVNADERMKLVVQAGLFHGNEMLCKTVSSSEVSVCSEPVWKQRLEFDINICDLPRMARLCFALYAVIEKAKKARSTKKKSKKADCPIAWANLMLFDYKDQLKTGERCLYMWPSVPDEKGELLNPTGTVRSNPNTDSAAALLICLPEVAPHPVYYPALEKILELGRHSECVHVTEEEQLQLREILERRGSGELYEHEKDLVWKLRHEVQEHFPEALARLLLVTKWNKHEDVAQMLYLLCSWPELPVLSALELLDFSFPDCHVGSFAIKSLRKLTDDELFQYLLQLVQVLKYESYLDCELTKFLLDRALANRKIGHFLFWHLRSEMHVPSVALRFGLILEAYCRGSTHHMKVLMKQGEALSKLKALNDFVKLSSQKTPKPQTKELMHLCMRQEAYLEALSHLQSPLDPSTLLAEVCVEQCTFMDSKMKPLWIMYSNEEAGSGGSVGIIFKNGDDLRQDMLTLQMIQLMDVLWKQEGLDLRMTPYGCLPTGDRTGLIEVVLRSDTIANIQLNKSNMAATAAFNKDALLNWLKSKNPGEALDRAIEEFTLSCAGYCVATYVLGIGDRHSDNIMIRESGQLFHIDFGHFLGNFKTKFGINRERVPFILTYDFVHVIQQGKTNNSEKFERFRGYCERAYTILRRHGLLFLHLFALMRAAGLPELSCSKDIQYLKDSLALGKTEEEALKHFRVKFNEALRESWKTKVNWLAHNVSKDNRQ
The following applies: at 0.1 µM.

Assay [7] addresses T2, Phosphatidylinositol 4,5-bisphosphate 3-kinase catalytic subunit delta isoform (Homo sapiens). The note with it: at 1 µM.
The target in assay [8] is Phosphatidylinositol 4-kinase beta (Homo sapiens) (UniProt Q9UBF8). The following applies: at 0.1 µM.
Phosphatidylinositol 4-kinase beta (Homo sapiens), sequence (Q9UBF8 2-816 limits assumed): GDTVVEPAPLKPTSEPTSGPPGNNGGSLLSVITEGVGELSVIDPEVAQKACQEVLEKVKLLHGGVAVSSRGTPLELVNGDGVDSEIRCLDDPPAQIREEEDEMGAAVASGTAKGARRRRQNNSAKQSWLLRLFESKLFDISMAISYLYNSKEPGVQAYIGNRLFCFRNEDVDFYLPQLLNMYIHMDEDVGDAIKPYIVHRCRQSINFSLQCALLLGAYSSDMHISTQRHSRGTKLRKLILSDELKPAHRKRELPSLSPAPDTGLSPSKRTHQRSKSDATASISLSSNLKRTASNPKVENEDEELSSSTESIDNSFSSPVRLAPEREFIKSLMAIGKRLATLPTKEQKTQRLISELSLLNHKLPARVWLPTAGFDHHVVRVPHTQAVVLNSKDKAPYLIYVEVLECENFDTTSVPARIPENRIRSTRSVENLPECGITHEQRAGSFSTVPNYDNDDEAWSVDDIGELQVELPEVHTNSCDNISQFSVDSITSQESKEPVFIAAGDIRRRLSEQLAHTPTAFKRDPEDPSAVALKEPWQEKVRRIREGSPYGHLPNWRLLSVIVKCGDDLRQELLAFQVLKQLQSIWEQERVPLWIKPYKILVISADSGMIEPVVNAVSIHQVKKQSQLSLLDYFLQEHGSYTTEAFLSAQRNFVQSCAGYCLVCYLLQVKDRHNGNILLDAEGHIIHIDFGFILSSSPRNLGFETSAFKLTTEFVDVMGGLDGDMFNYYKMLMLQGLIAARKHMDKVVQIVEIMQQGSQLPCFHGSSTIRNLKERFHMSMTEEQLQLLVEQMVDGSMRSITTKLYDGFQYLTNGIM
The target is the same in assay [9]. The note with it: at 1 µM.
Assay [10] concerns the target Sphingosine kinase 1 (Homo sapiens) (UniProt Q9NYA1). The note with it: at 0.1 µM.
Assay [11] has the same target. The note with it: at 1 µM.
The target of assay [12] is T3, Sphingosine kinase 2 (Homo sapiens) (UniProt Q9NRA0).
T3 sequence (whole entry): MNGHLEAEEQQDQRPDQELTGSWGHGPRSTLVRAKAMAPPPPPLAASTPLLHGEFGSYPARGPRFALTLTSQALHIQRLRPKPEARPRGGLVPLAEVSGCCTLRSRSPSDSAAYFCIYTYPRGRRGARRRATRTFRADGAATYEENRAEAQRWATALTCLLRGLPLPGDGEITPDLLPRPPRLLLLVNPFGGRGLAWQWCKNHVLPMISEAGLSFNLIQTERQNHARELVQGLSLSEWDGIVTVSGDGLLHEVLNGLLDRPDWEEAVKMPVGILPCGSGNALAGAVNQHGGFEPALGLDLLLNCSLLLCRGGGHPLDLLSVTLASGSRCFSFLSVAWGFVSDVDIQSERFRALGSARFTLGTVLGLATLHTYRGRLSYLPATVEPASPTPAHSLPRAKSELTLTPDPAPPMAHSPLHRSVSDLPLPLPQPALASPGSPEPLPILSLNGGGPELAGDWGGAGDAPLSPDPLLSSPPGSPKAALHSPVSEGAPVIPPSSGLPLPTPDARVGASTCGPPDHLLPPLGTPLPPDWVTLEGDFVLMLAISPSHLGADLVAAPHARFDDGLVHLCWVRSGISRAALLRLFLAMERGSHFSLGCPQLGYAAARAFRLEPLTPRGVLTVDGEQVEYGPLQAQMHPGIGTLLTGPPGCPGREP
The note with it: at 0.1 µM.

Assay [13] concerns the target T3, Sphingosine kinase 2 (Homo sapiens). The following applies: at 1 µM.
Assay [14] concerns the target Casein kinase II subunit alpha (Homo sapiens) (UniProt P68400). The following applies: at 0.1 µM.
The target is the same in assay [15]. The following applies: at 1 µM.
In assay [16] the target is T4, Inhibitor of nuclear factor kappa-B kinase subunit alpha (Homo sapiens) (UniProt O15111).
T4 sequence (whole entry): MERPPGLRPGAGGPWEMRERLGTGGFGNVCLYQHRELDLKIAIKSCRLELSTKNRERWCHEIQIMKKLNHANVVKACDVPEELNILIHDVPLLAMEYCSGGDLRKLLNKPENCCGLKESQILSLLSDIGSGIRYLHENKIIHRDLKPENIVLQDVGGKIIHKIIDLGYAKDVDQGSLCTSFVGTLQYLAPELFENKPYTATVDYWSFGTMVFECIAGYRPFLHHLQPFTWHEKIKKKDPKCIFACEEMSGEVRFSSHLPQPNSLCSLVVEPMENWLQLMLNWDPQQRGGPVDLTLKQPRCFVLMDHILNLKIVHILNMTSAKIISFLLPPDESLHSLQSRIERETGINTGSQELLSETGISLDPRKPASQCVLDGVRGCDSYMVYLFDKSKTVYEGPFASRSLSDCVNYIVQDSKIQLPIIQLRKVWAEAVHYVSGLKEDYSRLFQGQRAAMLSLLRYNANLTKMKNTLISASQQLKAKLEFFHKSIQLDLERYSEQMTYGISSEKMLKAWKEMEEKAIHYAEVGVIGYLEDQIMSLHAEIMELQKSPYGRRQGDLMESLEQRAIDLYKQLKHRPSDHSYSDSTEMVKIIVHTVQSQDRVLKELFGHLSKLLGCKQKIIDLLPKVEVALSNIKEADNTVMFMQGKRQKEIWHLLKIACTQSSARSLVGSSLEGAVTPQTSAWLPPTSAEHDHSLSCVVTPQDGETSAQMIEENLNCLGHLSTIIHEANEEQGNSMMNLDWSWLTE
The note with it: at 0.1 µM.

Assay [17] addresses T4, Inhibitor of nuclear factor kappa-B kinase subunit alpha (Homo sapiens). The following applies: at 1 µM.
The target in assay [18] is T5, Inhibitor of nuclear factor kappa-B kinase subunit beta (Homo sapiens) (UniProt O14920).
T5 sequence (whole entry): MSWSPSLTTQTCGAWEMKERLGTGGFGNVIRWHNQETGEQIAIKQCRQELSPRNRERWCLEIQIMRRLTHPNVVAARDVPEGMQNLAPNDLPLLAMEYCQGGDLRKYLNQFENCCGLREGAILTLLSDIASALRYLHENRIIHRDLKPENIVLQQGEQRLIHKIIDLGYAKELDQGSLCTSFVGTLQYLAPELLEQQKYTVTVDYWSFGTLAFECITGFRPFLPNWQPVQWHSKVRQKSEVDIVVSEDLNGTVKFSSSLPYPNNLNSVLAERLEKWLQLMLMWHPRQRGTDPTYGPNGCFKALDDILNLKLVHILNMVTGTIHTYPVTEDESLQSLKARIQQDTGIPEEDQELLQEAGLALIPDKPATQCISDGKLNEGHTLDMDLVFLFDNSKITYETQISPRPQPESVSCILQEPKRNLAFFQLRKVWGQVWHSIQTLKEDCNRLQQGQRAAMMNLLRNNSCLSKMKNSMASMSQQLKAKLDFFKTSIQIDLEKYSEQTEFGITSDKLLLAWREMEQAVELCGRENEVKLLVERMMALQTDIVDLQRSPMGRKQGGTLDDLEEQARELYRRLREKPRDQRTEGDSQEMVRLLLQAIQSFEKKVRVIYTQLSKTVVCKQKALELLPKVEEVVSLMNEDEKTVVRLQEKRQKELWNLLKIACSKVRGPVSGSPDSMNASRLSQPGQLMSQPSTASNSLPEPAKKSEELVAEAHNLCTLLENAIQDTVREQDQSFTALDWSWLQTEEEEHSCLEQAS
The following applies: at 0.1 µM.

For assay [19], the target named is T5, Inhibitor of nuclear factor kappa-B kinase subunit beta (Homo sapiens). The note with it: at 1 µM.
The target of assay [20] is T6, Inhibitor of nuclear factor kappa-B kinase subunit epsilon (Homo sapiens) (UniProt Q14164).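 Also: mean inhibition of IKKε reported, from the GSK PKIS dataset.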
T6 sequence (whole entry): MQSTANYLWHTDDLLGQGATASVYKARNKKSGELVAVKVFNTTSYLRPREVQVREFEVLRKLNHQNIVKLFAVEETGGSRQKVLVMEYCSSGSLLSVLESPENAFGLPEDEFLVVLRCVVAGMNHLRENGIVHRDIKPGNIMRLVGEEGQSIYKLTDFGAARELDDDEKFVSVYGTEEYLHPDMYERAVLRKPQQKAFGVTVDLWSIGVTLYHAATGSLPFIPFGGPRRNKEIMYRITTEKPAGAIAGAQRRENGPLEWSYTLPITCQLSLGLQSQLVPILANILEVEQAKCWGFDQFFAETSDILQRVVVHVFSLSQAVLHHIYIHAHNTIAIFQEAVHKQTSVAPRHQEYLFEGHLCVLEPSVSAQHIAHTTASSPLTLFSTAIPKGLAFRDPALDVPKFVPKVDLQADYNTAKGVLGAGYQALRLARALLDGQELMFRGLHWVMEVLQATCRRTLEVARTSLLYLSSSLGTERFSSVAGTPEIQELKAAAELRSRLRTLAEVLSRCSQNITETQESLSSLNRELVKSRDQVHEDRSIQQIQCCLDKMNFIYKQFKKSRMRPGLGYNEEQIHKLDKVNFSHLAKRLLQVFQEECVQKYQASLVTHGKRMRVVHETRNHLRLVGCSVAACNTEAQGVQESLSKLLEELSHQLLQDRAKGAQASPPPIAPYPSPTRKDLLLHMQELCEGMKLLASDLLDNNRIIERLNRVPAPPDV
The note with it: at 0.1 µM.

SRSF protein kinase 1 (Homo sapiens), sequence (Q96SB4 whole entry): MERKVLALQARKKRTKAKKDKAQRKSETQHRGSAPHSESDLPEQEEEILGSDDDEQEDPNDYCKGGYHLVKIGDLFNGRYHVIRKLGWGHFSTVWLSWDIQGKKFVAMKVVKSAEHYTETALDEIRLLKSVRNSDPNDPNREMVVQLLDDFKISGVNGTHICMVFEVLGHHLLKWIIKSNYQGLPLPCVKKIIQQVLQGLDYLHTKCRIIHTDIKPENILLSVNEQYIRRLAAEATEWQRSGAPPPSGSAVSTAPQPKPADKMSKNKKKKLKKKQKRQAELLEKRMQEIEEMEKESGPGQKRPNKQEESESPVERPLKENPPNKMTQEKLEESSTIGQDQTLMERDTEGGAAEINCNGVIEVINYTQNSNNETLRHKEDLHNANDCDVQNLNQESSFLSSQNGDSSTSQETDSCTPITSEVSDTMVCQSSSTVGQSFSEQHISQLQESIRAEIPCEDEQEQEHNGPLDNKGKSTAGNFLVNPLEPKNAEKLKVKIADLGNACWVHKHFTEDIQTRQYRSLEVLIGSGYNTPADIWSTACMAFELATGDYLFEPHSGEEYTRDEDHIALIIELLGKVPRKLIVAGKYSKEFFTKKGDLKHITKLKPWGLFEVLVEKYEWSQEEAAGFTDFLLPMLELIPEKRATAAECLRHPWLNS
Sphingosine kinase 1 (Homo sapiens), sequence (Q9NYA1 whole entry): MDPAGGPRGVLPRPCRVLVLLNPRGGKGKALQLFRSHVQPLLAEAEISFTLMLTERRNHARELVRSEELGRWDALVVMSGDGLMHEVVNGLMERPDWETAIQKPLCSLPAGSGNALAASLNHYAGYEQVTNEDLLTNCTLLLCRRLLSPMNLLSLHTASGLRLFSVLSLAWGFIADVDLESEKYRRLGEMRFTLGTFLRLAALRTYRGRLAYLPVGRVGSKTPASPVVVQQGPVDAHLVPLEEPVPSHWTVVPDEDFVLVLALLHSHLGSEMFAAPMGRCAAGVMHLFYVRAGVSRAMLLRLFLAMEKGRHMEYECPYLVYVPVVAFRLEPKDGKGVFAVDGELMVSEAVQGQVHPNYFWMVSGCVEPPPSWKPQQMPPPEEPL
Casein kinase II subunit alpha (Homo sapiens), sequence (P68400 whole entry, looked up): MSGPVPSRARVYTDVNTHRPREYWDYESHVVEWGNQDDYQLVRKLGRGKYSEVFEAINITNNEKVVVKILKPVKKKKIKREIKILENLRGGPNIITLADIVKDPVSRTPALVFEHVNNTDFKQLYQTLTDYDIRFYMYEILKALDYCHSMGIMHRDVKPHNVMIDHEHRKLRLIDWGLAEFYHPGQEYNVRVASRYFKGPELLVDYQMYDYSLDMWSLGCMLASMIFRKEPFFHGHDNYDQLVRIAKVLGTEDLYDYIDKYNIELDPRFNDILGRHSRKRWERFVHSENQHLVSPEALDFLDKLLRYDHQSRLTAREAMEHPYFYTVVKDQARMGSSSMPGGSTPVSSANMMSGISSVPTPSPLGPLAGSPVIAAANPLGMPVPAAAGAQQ

`COc1cc(Nc2ncc(-c3ccccc3)o2)cc(OC)c1OC`: the inhibition in assay [1] was -1.06%; in assay [2] it was 2.19%; in assay [3] it was 1%; in assay [4], 0.99%; in assay [5], 2.57%; in assay [6] it was 2.6%. Also, the inhibition is 11.4% in assay [7]; 11.5% in assay [8]; 7.23% in assay [9]; 1.38% in [10]; 0.49% in [11]; 1.41% in assay [12]. Further, the inhibition is -0.15% in assay [13]; 0.33% in [14]; 4.02% in assay [15]; 2.97% in assay [16]; 4.62% in [17]; 0.7% in assay [18]. Moreover, the results for the inhibition in [19] and in [20] were 4.06% and 0.76%, respectively.
Regarding `COc1cc(N2CCN(C(C)C)CC2)ccc1Nc1nc(Nc2ccc(F)cc2C(=O)NC[C@@H](O)CO)c2cc[nH]c2n1`, the inhibition in [1] was 2.97%; in assay [2], -0.39%; in assay [3] it was 3.84%; in assay [4], 4.55%; in assay [5] it was 2.69%; in assay [6], 1.37%. In addition, the inhibition was 3.4% in assay [7]; -3.83% in assay [8]; -1.08% in assay [9]; 1.31% in assay [10]; 5.85% in assay [11]; 0.95% in assay [12]. Further, the inhibition in assay [13] was determined as 0.89%; in assay [14] it was 4.77%; in [15] it was 15.7%; in assay [16], 6.97%; in [17], 11.1%; in assay [18], 7.85%. The inhibition is 9.5% in assay [19] and 8.4% in assay [20].
On to `COc1cc2ncn(-c3cc(OCCc4ccccc4)c(C(N)=O)s3)c2cc1OC`, for which the inhibition in assay [1] is 1.89%; in assay [2], -2.73%; in assay [3] it was -4.19%; in assay [4], 2.08%; in assay [5] it was 3.83%; in [6], 2.55%. The inhibition in [7] was 5.55%; in assay [8], -0.92%; in assay [9], 3.17%; in assay [10], -0.54%; in [11], -2.62%; in assay [12], -3.06%. For the same molecule, the inhibition in assay [13] is 0.29%; in [14], 1.36%; in assay [15], -0.04%; in assay [16], 6.65%; in assay [17] it was 1.12%; in [18] it was 3.03%. For the same molecule, the values for the inhibition in assay [19] and in assay [20] were 0.18% and 2.79%, respectively.

The term inhibition denotes the relative decrease from the control value, in per cent.
